Assay outcomes (PubChem)
Sfp inh – Sfp phosphopantetheinyl transferase inhibition; Potency, µM, inactives show largest response in the series, negative = inhibition, actives largely listed as inhibitors; Biochemical Sfp PPTase activity, qHTS; 3.5% of 310,000 active;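 note: the enzyme is Sfp with the accession as filed and its product quenches rhodamine fluorescence; potency is the fitted concentration of half-maximal effect; 0% = enzyme reaction without inhibitor and -100% = no enzyme wells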
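Fluorescence-quenching assay: 15 nM Sfp-PPTase preincubated 15 min at room temperature with compound, then 5 uM rhodamine-CoA and 12.5 uM BHQ-2-labelled YbbR peptide added. Fluorescence (ex 525/em 598 nm) read at start and after 30 min; difference gives rate.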
Tau fibril ThT – tau fibrillization inhibition (ThT binding) | P10636 | recombinant tau K18 P301L, heparin-induced fibrillization, ThT fluorescence | Potency, µM (doses to about 57.4 µM), without a hit: at the top dose activity, negative = inhibition, actives largely listed as inhibitors | 2.1% of 270,000 active; note: potency is the fitted concentration of half-maximal effect; nearly all actives have a fitted effect of over 55% in size
Target sequence (P10636 561-689 P618L limits assumed): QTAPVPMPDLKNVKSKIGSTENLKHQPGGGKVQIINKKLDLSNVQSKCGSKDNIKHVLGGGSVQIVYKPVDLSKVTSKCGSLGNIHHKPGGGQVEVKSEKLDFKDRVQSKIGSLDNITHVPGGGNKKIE
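K18 P301L tau (15 uM + 0.24 uM Alexa 594-tagged), heparin 20 uM, NaOAc pH 7, 6 h 37 C; ThT 30 uM, 1 h RT, ex 450/em 510 nm.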
FBPA coupling cs – inhibits coupling enzyme system, counter-screen for aldolase hits; AID 2472; activity change, negative = inhibition, % at 58.2 µM, hits read low; coupling enzyme system counterscreen, AmpLite Red fluorescence; 0.67% of 290,000 active; in the data active = activity change below about -30%
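Activity here indicates interference with the coupling reaction, not aldolase inhibition. Compounds at 57.5 uM final met coupling enzymes for 10 min at RT; substrate and AmpLite Red detection followed, with a 525/598 nm fluorescence read after 20 min.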
G9a block – blocks human histone lysine methyltransferase G9a | G9a H3K9 monomethylation, AlphaScreen, 2 h | AID 504332 | Q96KQ7 | 8.8% of 350,000 active | Potency, µM (titrated, usually from 102 µM), without a hit: at the highest dose activity, negative = inhibition, most hits filed as inhibitors; note: potency is the fitted concentration of half-maximal effect; nearly all actives have a fitted effect of over 75% in size
Target sequence (Q96KQ7 913-1193 limits assumed): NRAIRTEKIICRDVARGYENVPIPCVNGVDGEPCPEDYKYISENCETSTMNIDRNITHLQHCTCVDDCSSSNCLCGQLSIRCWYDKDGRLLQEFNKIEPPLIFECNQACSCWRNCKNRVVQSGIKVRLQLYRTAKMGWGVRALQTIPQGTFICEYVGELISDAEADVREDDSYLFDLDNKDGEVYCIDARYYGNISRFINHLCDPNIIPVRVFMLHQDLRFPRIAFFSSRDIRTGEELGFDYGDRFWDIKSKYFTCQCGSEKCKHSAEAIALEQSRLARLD
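Enzyme 20 nM + cpd, 15 min RT; add b-H3K9 pep 500 nM / SAM 20 uM; 2 h RT; anti-H3K9me1 Ab 0.5 ug/mL + SA donor / anti-rabbit acceptor beads 20 ug/mL each, 10 min; AlphaScreen read.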
Tau fibril FP – tau fibrillization inhibition (FP); AID 1468; Potency, µM (series often up to 57.7 µM), for the others: at the highest dose activity, negative = inhibition, hits mostly inhibitors; P10636; 0.39% of 280,000 active; K18 P301L tau heparin fibrillization, Alexa594 FP, 6 h; note: potency is the fitted concentration of half-maximal effect; nearly all actives have a fitted effect of over 55% in size
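K18 P301L tau (15 uM unlabeled/0.24 uM Alexa 594-labeled, final) + compound + heparin 20 uM final; 100 mM NaOAc pH 7; 6 hr 37 C; ThT 30 uM final added, 1 hr RT; FP ex 555/em 632 nm.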
Tau fluor cs – counter-screen for tau fibril formation inhibitors | Potency, µM (doses to about 57.7 µM), without a hit: top-dose activity change, negative = decrease | 0.93% of 280,000 active | tau K18 P301L (four-repeat tau fragment) Alexa594 fluorescence, heparin fibrillization | AID 1463; note: potency is the fitted concentration of half-maximal effect; nearly all actives have a fitted effect of over 55% in size
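Human K18 P301L tau (15 uM unlabeled plus 0.24 uM Alexa 594-labeled, final) in 100 mM sodium acetate pH 7 was mixed with compound and 20 uM heparin and incubated 6 hr at 37 C.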
The depositor's hits bear a star; ? = inconclusive; . = not tested or not shown; [ ] = another dose, or the depositor's remark. Rows were chosen to be rich in hits. Some 11% of all compounds tested hit in one or more screens of this group. Unless noted, calls come from the whole dose curve; as a rule, active = well fitted curve in the direction sought with a large enough effect; inconclusive = small, poorly fitted or top-dose-only effect, or another doubt; inactive = no such curve, though single readings can be large; an effect the other way counts as inactive or inconclusive. Unless noted, % is set by controls: 0 for no effect and ±100 for the full control effect.

SMILES | Sfp inh | Tau fibril ThT | FBPA coupling cs | G9a block | Tau fibril FP | Tau fluor cs
COc1cccc(NC(=O)CN2C(=O)c3cccc4cccc2c34)c1 | . | ? | . | -2%[59 µM] | ? | -18%
COCCn1c(CCC(=O)O)ccc1-c1cccs1 | -10% | -5% | 0 | 50µM* | -9% | -6%
CCN(CC)S(=O)(=O)c1cccc(C(=O)N/N=C/c2ccc(O)c(O)c2O)c1 | -106% | 3.2µM* | -41* | 1.8µM* | 8.9µM* | ?
Cc1nc(C)c(C(=O)OCC(=O)NCCc2ccc(S(N)(=O)=O)cc2)s1 | . | . | . | 1%[12.7 µM] | . | .
Cc1[nH]c2ccccc2c1/C=N/NC(=O)c1cccc(S(=O)(=O)Nc2ccccc2Cl)c1 | 8% | ? | -26 | -45%[59 µM] | ? | 11µM*[quencher]
COc1ccc(N2CCN(Cc3nc(N)nc(Nc4ccccc4OC)n3)CC2)cc1 | 3% | ? | 1 | 40µM* | 5% | -22%
O=C(CN1C(=O)NC2(CCCc3ccccc32)C1=O)c1ccc(Br)cc1 (centres undefined) | . | . | . | -50% | . | .
O=C(O)CCN1C(=O)/C(=C\c2ccncc2)SC1=S | ? | -20% | -1 | 56µM* | 2% | 4%
NC(=O)c1ccccc1NC(=O)/C=C/c1c(Cl)cccc1Cl | 2% | -17% | . | 47% | -17% | -21%
O=C(Nc1cc(Cl)cc(Cl)c1)c1ccc(F)c(S(=O)(=O)NC2CCCCC2)c1 | . | 5% | . | 4%[59 µM] | 7.1µM* | ?
CCC(CC)NCc1ccc2c(c1)c1ccccc1n2CC | 50µM* | 7% | -6 | -119%[12.7 µM] | 4% | 4%
Cc1nc(SCC(=O)O)c2oc3ccccc3c2n1 | 13% | -8% | 14 | 56µM* | -8% | -4%
COC(=O)NC(NC(=S)Nc1ccccc1OC)C(Cl)(Cl)Cl (centres undefined) | -17% | 6% | 5 | 16µM* | -1% | 0%
Cc1ccc(NC(=O)Cn2c(=O)ccc3cc(S(=O)(=O)N4CCCC4)ccc32)cc1N(C)C | . | -5% | . | 2%[59 µM] | 10% | ?
CCCOc1ccc(OCCNC2CCCC2)cc1 | -13% | -2% | -1 | 10µM* | -5% | 1%
C[C@@]12C=Cc3occc3C1CC[C@@]13C[C@@H](CCC12)[C@@](O)(CO)C3 (some centres undefined) | -28% | 11µM* | 2 | 14µM* | 10µM* | ?
Cc1ccc(NC(=O)CS(=O)CC(=O)N(c2ccc(C)cc2)C(C)C(=O)NC2CCCCC2)cc1 (centres undefined) | -2% | -2% | 0 | 18µM* | 11% | 4%
CCCSc1ncc(Cl)c(C(=O)N(Cc2ccccc2)c2ccc(OC)cc2)n1 | . | -11% | . | 27%[59 µM] | 3% | -17%
CCOc1ccc(C(c2c(O)cc(C)n(CCOC)c2=O)N2CCN(c3ccc(F)cc3)CC2)cc1 (centres undefined) | . | ? | . | 18µM* | -8% | 1%
c1ccc(-c2ccccc2OCCN2CCOCC2)cc1 | -32% | 2% | -1 | 10µM* | 0% | 7%
CCOc1ccc(N=Nc2ccc(O)c3ncccc23)cc1 | 12% | . | 4 | 40µM* | . | .
CC(C)=CC(=O)Oc1ccc(C(=O)N(C)c2ccccc2I)cc1 | 5% | . | -1 | . | . | .
COc1cccc2sc(N(CCN(C)C)C(=O)c3ccc(S(=O)(=O)N4CCCC4)cc3)nc12 | 3% | . | . | -49% | . | .
CN1CCN(C2=C(Cl)C(=O)N(C3CCCCC3)C2=O)CC1 | -1% | ? | 0 | 40µM* | 5% | -2%
COC(=O)c1ccc(Oc2coc3cc(OCc4ccc([N+](=O)[O-])cc4)ccc3c2=O)cc1 | -6% | ? | 0 | 56µM* | 2% | -13%
SMILES | Sfp inh | Tau fibril ThT | FBPA coupling cs | G9a block | Tau fibril FP | Tau fluor cs
COc1cc(-c2nc3nc(C)cc(C)n3c2Nc2ccc(Cl)cc2)ccc1O | . | ? | . | -45%[59 µM] | 10% | ?
C(=N\Nc1nc2ccccc2[nH]1)/c1cccc2cccnc12 | -8% | 4.5µM* | -7 | . | 8% | ?
Cn1c(C(=O)N2CCCC2)cc2c(=O)n(C)c3ccccc3c21 | 12% | -16% | 5 | 12% | 5% | -9%
O=C(C1CCCN(Cc2ccc(F)cc2)C1)N1CCCCC1 (centres undefined) | -20% | . | 3 | -14% | . | .
CSc1nc2cc(C)nn2c(-c2ccccc2)c1C#N | 8% | -9% | 3 | 45% | -4% | -10%
Cc1nn(C)cc1C(=O)Nc1ccc2c(c1)OCCO2 | 50µM* | . | 0 | 32µM* | . | .
CC1=CC(C)(C)Nc2ccccc21 | 79µM* | -12% | -20 | 6%[0.501 µM] | 8% | -17%
Cc1[nH]c2ccccc2c1C(c1ccccn1)N1CCC(C(N)=O)CC1 (centres undefined) | 63µM* | ? | -4 | 1.6µM* | -2% | ?
C=CCN(CC=C)C(=O)C1CCN(Cc2ccc(OCc3ccccc3)cc2)CC1 | 0% | . | -1 | 7.9µM* | . | .
Cc1ccc(OCCCCNC2CCCCC2)c(C)c1 | -10% | -4% | 7 | 14µM* | 6% | 2%
CCn1c(CCCOc2ccc(Cl)cc2Cl)nnc1SCC(=O)Nc1cc(F)ccc1C | 15% | ? | -3 | 12%[59 µM] | 4% | -28%
CN(CC(=O)Nc1ccc(F)cc1)C(=O)COC(=O)CN1C(=O)NC2(CCCC2)C1=O | -6% | . | . | . | . | .
Nc1ccccc1C(O)(Cc1ccccc1)c1ccccc1 (centres undefined) | 2% | . | 0 | ? | . | .
Cc1cccc(NC(=O)/C(C#N)=C\c2cccnc2)c1 | 10% | -16% | -2 | 50µM* | 10% | -1%
CC1CC1C(=O)OCC(=O)Nc1cccc([N+](=O)[O-])c1 (centres undefined) | 7% | -8% | 1 | 8% | -5% | -11%
